# Experimental data reported in PubChem BioAssay (EPA / NIEHS).
# Active and inactive are the calls of the source. How the source made its calls: active means hit-call score of the fitted dose curve at least 0.9, where 1 is the maximum; inactive means score below 0.9.
# Columns and labels:
# Conditions in all cases: mRNA level, 48 h; actives raise or lower the signal
# [1] = read-out: JUN Transcription Factor, JUN (gene 3725); test: LTEA_HepaRG_JUN: Life Technologies and Expression Analysis (LTEA) Assay for JUN Transcription Factor using HepaRG (AID 2283513)
# Procedure, shortened: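 Gene-expression endpoint: JUN mRNA (qRT-PCR, normalized to three reference genes) in HepaRG cultures treated 48 h with chemicals, duplicate wells, 100 uM maximum with half-log dilutions; bidirectional fitting relative to 0.5% DMSO.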
# [2] = read-out: Lipase C (LIPC), LIPC (gene 3990); test: LTEA_HepaRG_LIPC: Life Technologies and Expression Analysis (LTEA) Assay for Lipase C (LIPC) using HepaRG (AID 2283514)
# Procedure, shortened: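 HepaRG, 48 h exposure, 8-pt half-log series from 100 uM in 0.5% DMSO, duplicates. Readout: LIPC mRNA by Fluidigm qRT-PCR, housekeeping-normalized (ACTB/GAPDH/POLR2A). Gain or loss fitted bidirectionally against DMSO baseline.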
# [3] = read-out: Lipoprotein lipase (LPL), LPL (gene 4023); test: LTEA_HepaRG_LPL: Life Technologies and Expression Analysis (LTEA) Assay for Lipoprotein lipase (LPL) using HepaRG (AID 2283515)
# Procedure, shortened: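 HepaRG, 48 h exposure, 8-pt half-log dilutions from 100 uM, 0.5% DMSO vehicle, duplicates; qRT-PCR (Fluidigm array) of LPL mRNA vs housekeeping genes; bidirectional curve fit relative to DMSO baseline.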
# [4] = read-out: MicroRNA 122 (MIR122), gene 406906; test: LTEA_HepaRG_MIR122: Life Technologies and Expression Analysis (LTEA) Assay for MicroRNA 122 (MIR122) using HepaRG (AID 2283516); further: the transcript read is the microRNA miR-122
# Procedure, shortened: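 Changes in transcript abundance, up or down relative to 0.5% DMSO vehicle, were scored after 48 h chemical treatment of HepaRG cells (maximum 100 uM). Quantification used TaqMan qRT-PCR normalized to housekeeping genes.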
# [5] = read-out: matrix metalloproteinase-10 (MMP10), MMP10 (gene 4319); test: LTEA_HepaRG_MMP10: Life Technologies and Expression Analysis (LTEA) Assay for matrix metalloproteinase-10 (MMP10) using HepaRG (AID 2283517)
# Procedure, shortened: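 Transcript levels come from Fluidigm qRT-PCR normalized to three housekeeping genes, with curves fitted bidirectionally against 0.5% DMSO. Human HepaRG cells were dosed for 48 hours at concentrations up to 100 uM.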
# [6] = read-out: MYC, MYC (gene 4609); test: LTEA_HepaRG_MYC: Life Technologies and Expression Analysis (LTEA) Assay for MYC using HepaRG (AID 2283518)
# Procedure, shortened: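 MYC transcript changes, up or down relative to 0.5% DMSO, from TaqMan qRT-PCR normalized to three housekeeping genes. Human HepaRG cultures received chemicals for 48 h at eight half-log concentrations up to 100 uM, in duplicate.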
# [7] = read-out: matrix metalloproteinase-3 (MMP3), MMP3 (gene 4314); test: LTEA_HepaRG_MMP3: Life Technologies and Expression Analysis (LTEA) Assay for matrix metalloproteinase-3 (MMP3) using HepaRG (AID 2283519)
# Procedure, shortened: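 qRT-PCR read-out of MMP3 mRNA (normalised to three housekeeping genes) in HepaRG liver cells after 48 h chemical exposure; 8-point half-log series, top 100 uM, 0.5% DMSO vehicle. Bidirectional curve fitting against DMSO baseline.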
# [8] = read-out: Paternally Expressed 10 (PEG10), PEG10 (gene 23089); test: LTEA_HepaRG_PEG10: Life Technologies and Expression Analysis (LTEA) Assay for Paternally Expressed 10 (PEG10) using HepaRG (AID 2283520);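 on AC50: differentiated HepaRG human liver cells in serum-free induction medium with 0.5% DMSO; PEG10 transcript by qRT-PCR normalised to ACTB GAPDH and POLR2A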
# Procedure, shortened: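 After 48 h exposure of differentiated HepaRG cells (0.5% DMSO vehicle, eight concentrations up to 100 uM, duplicates), PEG10 mRNA was measured by TaqMan qRT-PCR. Values were normalised to endogenous control genes and analysed bidirectionally against vehicle.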
# [9] = read-out: Protein phosphatase 2A (PPP2R4), PTPA (gene 5524); test: LTEA_HepaRG_PPP2R4: Life Technologies and Expression Analysis (LTEA) Assay for Protein phosphatase 2A (PPP2R4) using HepaRG (AID 2283522)
# Procedure, shortened: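 Using HepaRG cultures maintained in 0.5% DMSO, chemicals are tested 48 h at up to 100 uM in duplicate. Induction or suppression of PPP2R4 mRNA, measured by qRT-PCR, is fitted bidirectionally against the vehicle baseline.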
# [10] = read-out: solute carrier (SLC22A1), SLC22A1 (gene 6580); test: LTEA_HepaRG_SLC22A1: Life Technologies and Expression Analysis (LTEA) Assay for solute carrier (SLC22A1) using HepaRG (AID 2283524);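 further: differentiated human HepaRG liver cells in serum-free induction medium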
# Procedure, shortened: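 qRT-PCR readout (TaqMan, Fluidigm arrays) of SLC22A1 transcript, normalized to three housekeeping genes; bidirectional curve fit relative to 0.5% DMSO vehicle. Differentiated human HepaRG cells, 48 h chemical exposure, top concentration 100 uM, half-log steps, eight points.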
# [11] = read-out: Pyruvate Dehydrogenase Kinase 4 (PDK4), PDK4 (gene 5166); test: LTEA_HepaRG_PDK4: Life Technologies and Expression Analysis (LTEA) Assay for Pyruvate Dehydrogenase Kinase 4 (PDK4) using HepaRG (AID 2283525)
# Procedure, shortened: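 HepaRG (human liver line), 48 h chemical exposure, 8-pt half-log CRC top 100 uM, 0.5% DMSO vehicle, duplicates. Readout: TaqMan qRT-PCR of PDK4 mRNA, housekeeping-normalized; gain/loss fit relative to DMSO baseline.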
# [12] = read-out: NAD(P)H dehydrogenase [quinone] 1 (NQO1), NQO1 (gene 1728); test: LTEA_HepaRG_NQO1: Life Technologies and Expression Analysis (LTEA) Assay for NAD(P)H dehydrogenase [quinone] 1 (NQO1) using HepaRG (AID 2283526)
# Procedure, shortened: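 In this assay, gene expression is read by qRT-PCR after 48 h exposure of HepaRG cells to eight concentrations (max 100 uM, half-log) in 0.5% DMSO. Each chemical runs in duplicate, and activity is scored relative to vehicle.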
# [13] = read-out: Nuclear factor erythroid 2-related factor 2 (Homo sapiens) (UniProt Q16236); test: LTEA_HepaRG_NFE2L2: Life Technologies and Expression Analysis (LTEA) Assay for Nuclear factor erythroid 2-related factor 2 (NFE2L2) Transcription Factor using HepaRG (AID 2283527);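 on outcome: TaqMan qRT-PCR transcript level normalised to ACTB GAPDH and POLR2A housekeeping genes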
# Procedure, shortened: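 HepaRG, 48 h dosing, 8-pt half-log series from 100 uM in 0.5% DMSO, duplicates. Read-out: NFE2L2 mRNA by qRT-PCR (ACTB/GAPDH/POLR2A normalization). Bidirectional curve fit vs DMSO baseline.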
# [14] = read-out: succinate dehydrogenase complex iron sulfur subunit B (SDHB), SDHB (gene 6390); test: LTEA_HepaRG_SDHB: Life Technologies and Expression Analysis (LTEA) Assay for succinate dehydrogenase complex iron sulfur subunit B (SDHB) using HepaRG (AID 2283528)
# Procedure, shortened: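 HepaRG, 48 h exposure, 8-pt half-log series from 100 uM in 0.5% DMSO, duplicates. Readout: SDHB mRNA by Fluidigm qRT-PCR vs housekeeping genes; bidirectional fit relative to DMSO.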
# [15] = read-out: solute carrier (SLCO1B1), SLCO1B1 (gene 10599); test: LTEA_HepaRG_SLCO1B1: Life Technologies and Expression Analysis (LTEA) Assay for solute carrier (SLCO1B1) using HepaRG (AID 2283530)
# Procedure, shortened: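 SLCO1B1 transcript levels were quantified by TaqMan qRT-PCR using three housekeeping genes for normalization. This followed 48 h chemical exposure (100 uM top, half-log, 8 points, 0.5% DMSO) of HepaRG liver cells, with gain or loss fitted relative to DMSO.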
# [16] = read-out: sulfotransferase 2A1 (SULT2A1), SULT2A1 (gene 6822); test: LTEA_HepaRG_SULT2A1: Life Technologies and Expression Analysis (LTEA) Assay for sulfotransferase 2A1 (SULT2A1) using HepaRG (AID 2283531)
# Procedure, shortened: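 Expression change of SULT2A1, by qRT-PCR with three housekeeping-gene normalization, was scored bidirectionally versus DMSO. Cells: differentiated HepaRG, dosed in duplicate for 48 h across 8 points, highest 100 µM, half-log dilution, 0.5% DMSO.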
# [17] = read-out: Transforming Growth Factor (TGFA), TGFA (gene 7039); test: LTEA_HepaRG_TGFA: Life Technologies and Expression Analysis (LTEA) Assay for Transforming Growth Factor (TGFA) using HepaRG (AID 2283532)
# Procedure, shortened: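 qRT-PCR read-out of TGFA transcript, normalized to three housekeeping genes, fitted bidirectionally against 0.5% DMSO baseline. Human HepaRG cultures received chemicals for 48 h at eight half-log concentrations, top 100 uM.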
# [18] = read-out: Signal transducer and activator of transcription 3 (Homo sapiens) (UniProt P40763); test: LTEA_HepaRG_STAT3: Life Technologies and Expression Analysis (LTEA) Assay for Signal transducer and activator of transcription (STAT3) using HepaRG (AID 2283529)
# Procedure, shortened: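 HepaRG, 48 h exposure, 8-pt half-log series (top 100 uM), 0.5% DMSO vehicle, duplicates. Readout: STAT3 transcript by Fluidigm qRT-PCR, housekeeping-normalized; bidirectional fit vs DMSO baseline.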
# Sequence of Nuclear factor erythroid 2-related factor 2 (Homo sapiens) (Q16236 whole entry, looked up): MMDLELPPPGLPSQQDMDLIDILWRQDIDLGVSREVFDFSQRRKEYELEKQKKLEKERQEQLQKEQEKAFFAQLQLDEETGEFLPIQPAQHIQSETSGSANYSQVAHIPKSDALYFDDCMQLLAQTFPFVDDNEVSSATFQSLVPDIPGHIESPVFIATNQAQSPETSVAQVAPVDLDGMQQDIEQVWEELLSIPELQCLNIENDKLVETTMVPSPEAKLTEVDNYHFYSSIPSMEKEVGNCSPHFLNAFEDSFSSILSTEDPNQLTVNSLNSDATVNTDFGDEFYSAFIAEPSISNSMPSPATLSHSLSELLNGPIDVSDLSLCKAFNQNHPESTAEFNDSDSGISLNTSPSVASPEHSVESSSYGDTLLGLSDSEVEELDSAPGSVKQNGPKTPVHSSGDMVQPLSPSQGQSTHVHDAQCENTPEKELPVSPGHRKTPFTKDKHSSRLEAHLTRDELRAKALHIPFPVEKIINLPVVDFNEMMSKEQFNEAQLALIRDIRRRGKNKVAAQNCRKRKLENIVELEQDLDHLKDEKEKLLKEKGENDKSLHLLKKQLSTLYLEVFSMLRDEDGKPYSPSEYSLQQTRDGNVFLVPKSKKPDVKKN
# Sequence of Signal transducer and activator of transcription 3 (Homo sapiens) (P40763 whole entry, looked up): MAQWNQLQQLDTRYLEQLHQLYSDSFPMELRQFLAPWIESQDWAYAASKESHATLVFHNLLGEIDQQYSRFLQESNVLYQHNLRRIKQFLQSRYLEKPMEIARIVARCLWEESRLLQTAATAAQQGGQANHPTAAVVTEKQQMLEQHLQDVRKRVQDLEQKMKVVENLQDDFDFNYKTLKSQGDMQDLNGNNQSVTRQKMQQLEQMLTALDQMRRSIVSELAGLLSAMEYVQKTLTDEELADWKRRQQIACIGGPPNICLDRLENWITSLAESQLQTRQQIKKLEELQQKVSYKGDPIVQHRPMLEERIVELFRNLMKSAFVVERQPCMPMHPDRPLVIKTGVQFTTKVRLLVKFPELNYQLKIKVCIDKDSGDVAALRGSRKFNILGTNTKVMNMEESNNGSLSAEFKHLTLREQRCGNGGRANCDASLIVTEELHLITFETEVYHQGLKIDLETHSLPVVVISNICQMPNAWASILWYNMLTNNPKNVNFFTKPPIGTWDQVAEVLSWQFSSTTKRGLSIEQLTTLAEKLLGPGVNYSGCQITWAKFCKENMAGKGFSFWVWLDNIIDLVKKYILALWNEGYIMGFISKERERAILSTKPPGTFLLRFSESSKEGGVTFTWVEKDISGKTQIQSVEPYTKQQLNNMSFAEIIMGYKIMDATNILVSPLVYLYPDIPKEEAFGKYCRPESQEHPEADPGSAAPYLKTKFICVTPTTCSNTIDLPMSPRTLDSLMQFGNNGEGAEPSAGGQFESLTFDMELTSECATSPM
smiles,measurement,setting,value
COC(=O)N(OC)c1ccccc1COc1ccn(-c2ccc(Cl)cc2)n1,outcome,[1],inactive
same,AC50,[2],50 µM (active)
same,outcome,[3],inactive
same,AC50,[4],76.1 µM (active)
same,AC50,[5],78.1 µM (active)
same,outcome,[6],inactive
same,AC50,[7],26.5 µM (active)
same,AC50,[8],17 µM (active)
same,outcome,[9],inactive
same,AC50,[10],58.7 µM (active)
same,AC50,[11],11.3 µM (active)
same,AC50,[12],84.8 µM (active)
same,AC50,[13],18.3 µM (active)
same,outcome,[14],inactive
same,AC50,[15],75.9 µM (active)
same,AC50,[16],78.7 µM (active)
same,AC50,[17],78.5 µM (active)
CC1=C(C(=O)Nc2ccccc2)SCCO1,outcome,[1],inactive
same,AC50,[2],39.5 µM (active)
same,AC50,[3],36.5 µM (active)
same,outcome,[4],inactive
same,outcome,[5],inactive
same,outcome,[6],inactive
same,outcome,[7],inactive
same,outcome,[8],inactive
same,outcome,[9],inactive
same,AC50,[10],14.2 µM (active)
same,outcome,[11],inactive
same,outcome,[12],inactive
same,outcome,[13],inactive
same,outcome,[14],inactive
same,outcome,[15],inactive
same,outcome,[16],inactive
same,outcome,[17],inactive
Fc1ccc(Oc2ccnc3cc(Cl)cc(Cl)c23)cc1,outcome,[1],inactive
same,AC50,[2],78.8 µM (active)
same,outcome,[3],inactive
same,outcome,[4],inactive
same,outcome,[5],inactive
same,outcome,[6],inactive
same,outcome,[7],inactive
same,AC50,[8],33.5 µM (active)
same,outcome,[9],inactive
same,AC50,[10],97.8 µM (active)
same,AC50,[11],50 µM (active)
same,outcome,[12],inactive
same,outcome,[13],inactive
same,outcome,[14],inactive
same,outcome,[18],inactive
same,outcome,[15],inactive
same,outcome,[16],inactive
same,outcome,[17],inactive
CC1COC(Cn2cncn2)(c2ccc(Oc3ccc(Cl)cc3)cc2Cl)O1 (stereo not given),AC50,[1],62.4 µM (active)
same,AC50,[2],12 µM (active)
same,AC50,[3],12.4 µM (active)
same,AC50,[4],12.6 µM (active)
same,AC50,[5],30.8 µM (active)
same,AC50,[6],23.9 µM (active)
same,AC50,[7],31.7 µM (active)
same,AC50,[8],59.1 µM (active)
same,AC50,[9],80.6 µM (active)
same,AC50,[10],9.15 µM (active)
same,outcome,[11],inactive
same,outcome,[12],inactive
same,AC50,[13],19.7 µM (active)
same,AC50,[14],84.8 µM (active)
same,outcome,[18],inactive
same,AC50,[15],12.8 µM (active)
same,AC50,[16],19.6 µM (active)
same,AC50,[17],13.6 µM (active)
